We go through 40 compounds from PubChem BioAssay (NCI).

This is part of a sample that, as a whole, favours compounds with a hit. Of some 83,000 tested, about 20% had one in any assay.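 Plates (96-well) were seeded with cells, treated with compound at one concentration, and incubated for 48 hours before percent growth was determined.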 Values without a mark were called inactive. Calls of active or inactive are those of the source.

The assay has as its system SK-MEL-2 melanoma. As to the kind of experiment: NCI-60 one-dose screen, 48 h (100 = growth as untreated, 0 = no growth, -100 = all killed). To be noted: 10 µM unless noted. Here is the method:
Growth inhibition of the SK-MEL-2 human tumor cell line is measured as a screen for anti-cancer activity. Cells are grown in 96 well plates and exposed to the test compound for 48 hours. Compounds are tested at a single concentration, which is 10^-5 M for most compounds. The reported endpoint is percent growth (GI% or GIPRCNT), where numbers from 0 - 100% represent growth inhibition, and numbers from -100% - 0 represent cell death. For example, a value of 40 represents 60% growth inhibition. A value of 0 means no net growth occurred over the course of the experiment. A value of -40 indicates 40% of cells at the beginning of the experiment died by the end of the experiment. A value of -100 means all cells are dead at the end of the experiment.
NCI-60 Human Tumor Cell Lines Screen was performed using the standard one-dose NCI protocol, which is described in more detail at https://dtp.cancer.gov/discovery_development/nci-60/default.htm.
Compounds with GIPRCNT values below 10 were considered active. Activity score was based on GIPRCNT using the following formula: […]
Score is 0 for GIPRCNT values of 100 or above, 50 for GIPRCNT values of 0, and 100 for GIPRCNT values of -100.
As for `COc1ccc(-c2nsc3c2NC(=O)CC3c2ccc3c(c2)OCCO3)cc1` (stereo not given), the growth was 57.5%.

For the compound `NNC(=O)CNC(=O)Nc1n[nH]c(=S)s1`, the growth was 97.7%. The same measure for `COc1ccc(CN2CCCC(C(=O)c3ccc(C(F)(F)F)cc3)C2)c(O)c1` (stereo not given): -43.2% (active); for `O=C(c1ccccc1)N(CCc1ccc(Cl)cc1)C(=S)N(C(=O)c1ccccc1)c1ccccc1`: 117%. The figure for `O=C(CCc1nnc2sc(-c3ccc(Cl)cc3Cl)nn12)c1nc2ncccc2[nH]1` is -11.5% (active); for `COc1cc2nc(NC3CCC3)nc(NC3CCN(C(C)C)CC3)c2cc1OC` it is 91.5%; for `CCN1C(=O)N(CC)C2Nn3c(s/c(=C\c4ccccc4F)c3=O)=NC21` (stereo not given) it is 52.8%. The same measure for `COC(=O)c1c2c(c(C)[n+]([O-])c1C)C(=O)C(NCc1ccc(F)c(F)c1)=CC2=O`: 43.1%; for `COc1cc2c(cc1OC)C(=O)C(CC1CCN(C(=O)Nc3ccc(C)cc3)CC1)C2` (stereo not given): 97.9%; for `O=C1/C(=C/c2ccc(O)cc2)COc2ccc(O)cc21`: 114%. As for `COc1ccc(Cn2cc(Cn3c(=O)c(-c4nc5ccccc5[nH]4)cc4ccccc43)nn2)c(OC)c1OC`, the growth was 28%. As to `NCCCNc1nc2ccccc2c2c(=O)c3cc(F)ccc3sc12`, the growth is 50.6%. As for `COc1ccc(-c2nc(-c3ccccc3)c(-c3ccccc3)[nH]2)cc1OC1CCCCC1`, the growth was 95.1%. The same measure for `CCCCN1CCN(c2ccc3nc(-c4ccc5nc(-c6ccc(OC)c(OC)c6)[nH]c5c4)[nH]c3c2)CC1`: -51.2% (active); for `O=c1oc2ccc(Cl)cc2c(=O)n1-c1ccc(I)cc1F`: -24.3% (active).

For `Nc1ncnc(N)c1NC(=O)c1ccc(OCc2ccccc2)cc1`, the growth is 93.1%. The figure for `FC(F)(F)c1cccc(Nc2nc3ccccc3nc2Nc2cccc(C(F)(F)F)c2)c1` is -62.5% (active); for `O=Cc1cc2ccccc2nc1Nc1nccs1` it is 105%; for `CCOC(=O)c1ccc(N=Cc2sc(=O)[nH]c2O)cc1` it is 94.5%. The figure for `Cc1ccc2sc3c(NCCCNCCO)nc4ccccc4c3c(=O)c2c1` is 90.8%.

Regarding `C=CCN1C(=O)/C(=c2\sc3n(c2=O)NC2C(N=3)N(CC)C(=O)N2CC)c2ccccc21` (stereo not given), the growth was 65.9%. The figure for `O=[N+]([O-])c1cc2c(ccc3occc32)o1` is -46% (active); for `O=c1oc2ccc(Cl)cc2c(=O)n1-c1ccc(F)cc1F` it is -26.4% (active). The figure for `CN=c1ccc2nc3ccc(N)cc3sc-2c1` is -0.853% (active); for `C#CCn1cc(C=C2C(=O)N(C)C(=O)N(C)C2=O)c2cc(Cl)ccc21` it is 95.5%; for `COc1cc2nc(NC3CCCC3)nc(NC3CCN(C(C)C)CC3)c2cc1OC` it is 101%.

Regarding `NCCOc1ccccc1/C=C1\c2ccccc2-c2ccc([N+](=O)[O-])cc21`, the growth is 78.3%.

Consider `COc1ccccc1N1C(=N)S/C(=C\c2ccc(OCc3ccccc3F)cc2)C1=O`, for which the growth was 82.7%. Take `Cc1c(-c2noc(-c3ccc([N+](=O)[O-])cc3)n2)no[n+]1[O-]`: the growth is 101%. For `CCCCc1c(CCC)c(=N)c2ccccc2n1C`, the growth was 101%. The figure for `CC1(O)COCCCCOc2c(CN)cccc2NC(=O)c2nc(cnc2N)-c2ccc(cc2)S(=O)(=O)C(C)(C)C1` (stereo not given) is -32.6% (active). The same measure for `COc1ccc(C2NCCc3c2[nH]c2ccccc32)cc1CN1CCN(c2ccc(F)cc2)CC1` (stereo not given): 64.1%. The same measure for `CN(CCc1ccccc1)C(=S)N(C(=O)c1ccc([N+](=O)[O-])cc1)c1ccc(Cl)cc1`: 87.9%; for `O=c1cc(NC2CCN(CCCc3ccccc3)CC2)c2cc(Cl)ccc2o1`: -44% (active); for `COc1ccc(Cn2c(Br)c3c(c2-c2cc(OC)c(OC)c(OC)c2)CCc2sc(NC(C)=O)nc2-3)cc1`: 55.6%. As for `O=C(Nc1ccc(N2CCNCC2)cc1)c1[nH]ncc1Nc1cc(Oc2ccccc2)ncn1`, the growth was 72.3%. For the compound `COc1cc2nc(-c3cccc4cccnc34)nc(NC3CCN(Cc4ccccc4)CC3)c2cc1OC`, the growth was -77.8% (active). The figure for `COC(=O)/C(=C\c1c(C)[nH]c2ccccc12)S(=O)(=O)c1ccccc1` is 23.9%. `O=C(NC1CCN(Cc2ccccc2)CC1)c1cc2nc(-c3ccc(Cl)s3)cc(C(F)(F)F)n2n1`: the growth was -62.8% (active).

Regarding `COc1ccc(-c2nc(-c3ccccn3)c(-c3ccccn3)n2CC(C)C)cc1OC1CCCC1`, the growth is -4.88% (active).
